Data from PubChem BioAssay (NCATS).
Records with an inconclusive call do not appear. Activity calls are given as the source filed them. Unless noted, calls come from the whole dose curve; as a rule, active = well fitted curve in the direction sought with a large enough effect; inconclusive = small, poorly fitted or top-dose-only effect, or another doubt; inactive = no such curve, though single readings can be large; an effect the other way counts as inactive or inconclusive.

Legend:
[1] = Quantitative High-Throughput drug screen in 47 multiple myeloma cell lines against the NCATS MIPE library collection: OPM2_DSMZ cell viability assay (AID 1919872); note: nearly all actives have a fitted effect of over 30% in size; note: potency is the fitted concentration of half-maximal effect
Outline: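 CellTiter-Glo luminescence (ATP) after 48 h compound exposure, 37C/5% CO2; 500 cells/well; MIPE 4.0 approved/investigational drugs pinned in; DMSO = 100%, media only = 0% viability.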

[2] = Quantitative High-Throughput drug screen in 47 multiple myeloma cell lines against the NCATS MIPE library collection: KMS28BM_JCRB cell viability assay (AID 1919874); note: nearly all actives have a fitted effect of over 35% in size; note: potency is the fitted concentration of half-maximal effect
Outline: (§1)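 qHTS format: cells plated (500/well), pin-dosed with MIPE 4.0 compounds, kept 48 h at 37 °C. Readout was CellTiter-Glo luminescence, median RLU.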

[3] = qHTS drug screen for cell cycle checkpoint inhibitors in PARPi-resistant BRCA-mutant ovarian cancer cell lines. (AID 1963452; calls by dose curve); details: PEO1/OlaR viability, CellTiter-Glo luminescence, 96 h, stronger effect = lower value
Outline: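 PEO1, PEO4 and PEO1/OlaR ovarian cancer cells, 600 per well, exposed 96 h at 37C to a dilution series. Viability read by CellTiter-Glo luminescence, normalized to DMSO and empty wells; activity summarized as Z-AUC.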

[4] = qHTS profiling for inhibitors of Plasmodium falciparum proliferation (AID 504749); note: nearly all actives have a fitted effect of over 60% in size; note: potency is the fitted concentration of half-maximal effect;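 for activity, negative = inhibition: 0% = DMSO vehicle and full inhibition = artemisinin control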; details: P. falciparum in erythrocytes, SYBR Green DNA, 72 h
Outline: (§2)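 Quantitative HTS: compounds pinned into medium, infected erythrocytes added (0.3% parasitemia, 2.5% hematocrit), 72 h culture at 37 C under 5% CO2. Saponin/Triton lysis with SYBR Green I, overnight RT, then fluorescence read.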

3D7 = assay: as above; details: P. falciparum in erythrocytes, SYBR Green DNA, 72 h; series mostly up to 28.7 µM
Outline: as §2

7G8 = assay: as above; details: P. falciparum in erythrocytes, SYBR Green DNA, 72 h; series mostly up to 28.7 µM
Outline: as §2

AA1029 = assay: as above; details: P. falciparum in erythrocytes, SYBR Green DNA, 72 h; series mostly up to 28.7 µM
Outline: as §2

AS120 = assay: as above; details: P. falciparum in erythrocytes, SYBR Green DNA, 72 h; series mostly up to 28.7 µM
Outline: as §2

[5] = qHTS for identification of novel therapeutic agents for treatment of microphthalmiaassociated transcription factor (MiT) renal cell carcinoma (RCC) (AID 1963991; calls by dose curve; note: potency is the fitted concentration of half-maximal effect); details: CellTiter-Glo, 48 h; for z-score: stronger effect = lower value
Outline: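 Viability of three TFE3-fusion renal carcinoma lines measured by CellTiter-Glo after 48 h treatment with each of 1912 compounds at 11 concentrations. Responses scaled between DMSO (100%) and empty wells (0%) before curve fitting.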

[6] = Quantitative High-Throughput drug screen in 47 multiple myeloma cell lines against the NCATS MIPE library collection: KMS11_JCRBsus cell viability assay (AID 1919873); note: nearly all actives have a fitted effect of over 50% in size; note: potency is the fitted concentration of half-maximal effect
Outline: as §1

[7] = measured here: PEO1 parental Z-AUC
[8] = TFE3-RCC UOK109 viability, measured here: UOK109 Z-AUC
[9] = TFE3-RCC viability, measured here: UOK124 Z-AUC
[10] = TFE3-RCC viability, measured here: UOK145 Z-AUC
[11] = at 28.7 µM (top of the series), parasite line A
[12] = at 28.7 µM (top of the series), parasite line B

With `Cc1cc2cc3c(C)cc(=O)oc3c(C)c2o1` the Potency [1] was “inactive”, the Potency [2] was “inactive” and the Z-AUC [3] was 0.166 (inactive). For the same molecule, the Z-AUC [3, 7] was 0.892, the Z-AUC ([3]; measured here: PEO4 Z-AUC) was 0.841 and the activity, negative = inhibition ([4]; at 12.8 µM (top of the series), parasite line A) was 2% (inactive). The activity, negative = inhibition ([4]; at 12.8 µM (top of the series), parasite line B) was 12.4% (inactive), the Potency (3D7) was “inactive” and the Potency (7G8) was “inactive”. The Potency (AA1029) was “inactive” and the Potency (AS120) was “inactive”.

In the case of `CC[C@]1(O)C[C@H]2CN(CCc3c([nH]c4ccccc34)[C@@](C(=O)OC)(c3cc4c(cc3OC)N(C=O)[C@H]3[C@@](O)(C(=O)OC)[C@H](OC(C)=O)[C@]5(CC)C=CCN6CC[C@]43[C@@H]65)C2)C1`, the Potency [1] is reported as 0.003 µM (active), the Z-AUC [3] is reported as -0.637 (inactive) and the Z-AUC [3, 7] is reported as -1.14. For the same molecule, the Z-AUC ([3]; measured here: PEO4 Z-AUC) was -1.16, the Potency ([5]; TFE3-RCC UOK109 viability, active = Z-AUC below -0.8 in all three lines) was 0.0662 µM (active) and the z-score [5, 8] was -0.827. The z-score [5, 9] was -2.28, the z-score [5, 10] was -0.98 and the Potency ([4]; parasite line A) was 2.24 µM (active). For the same molecule, the Potency (7G8) was 0.141 µM (active), the Potency (AA1029) was 2.51 µM (active) and the Potency (AS120) was 3.55 µM (active).

For `CC(=O)NC[C@H]1CN(c2ccc(N3CCOCC3)c(F)c2)C(=O)O1`, the Potency [1] was “inactive”, the Potency [2] was “inactive” and the Z-AUC [3] was -0.303 (inactive). For the same molecule, the Z-AUC [3, 7] was -0.362, the Z-AUC ([3]; measured here: PEO4 Z-AUC) was -0.619 and the z-score [5, 8] was -0.988. The z-score [5, 9] was 0.658 and the z-score [5, 10] was 1.47.

For `COc1cc(C(C)=O)ccc1OCCCN1CCC(c2noc3cc(F)ccc23)CC1`, the Potency [1] was “inactive” and the Potency [2] was 5.9 µM (active).

For `N=C(N)c1ccc2cc(OC(=O)c3ccc(N=C(N)N)cc3)ccc2c1`, the Potency [1] was 10.5 µM (active), the Potency [2] was 5.9 µM (active) and the Z-AUC [3] was 0.0758 (inactive). For the same molecule, the Z-AUC [3, 7] was 0.542, the Z-AUC ([3]; measured here: PEO4 Z-AUC) was 0.795 and the Potency (7G8) was 11.2 µM (active).

For `CNC[C@@H](O)[C@@H](O)[C@H](O)[C@H](O)CO`, the Potency [1] was “inactive”, the Potency [2] was “inactive” and the z-score [5, 8] was 1.02. The z-score [5, 9] was 0.532, the z-score [5, 10] was 0.899 and the activity, negative = inhibition [4, 11] was 7.09% (inactive). The activity, negative = inhibition [4, 12] was 5.8% (inactive), the Potency (3D7) was “inactive” and the Potency (7G8) was “inactive”. For the same molecule, the Potency (AA1029) was “inactive” and the Potency (AS120) was “inactive”.

For `COC1=C(OC)C(=O)C(CCCCCCCCCCO)=C(C)C1=O`, the Potency [1] was “inactive”, the Potency [6] was 14.8 µM (active) and the Z-AUC [3] was -0.864 (inactive). The Z-AUC [3, 7] was -1.14, the Z-AUC ([3]; measured here: PEO4 Z-AUC) was -0.303 and the activity, negative = inhibition [4, 11] was -28.8% (inactive). For the same molecule, the activity, negative = inhibition [4, 12] was -11.7% (inactive), the Potency (AA1029) was “inactive” and the Potency (AS120) was “inactive”.

For `CC(C)[C@H](N)C(=O)OCCOCn1cnc2c(=O)[nH]c(N)nc21`, the Potency [1] was “inactive”, the Z-AUC [3] was 1.05 (inactive) and the Z-AUC [3, 7] was 0.583. For the same molecule, the Z-AUC ([3]; measured here: PEO4 Z-AUC) was 0.722, the z-score [5, 8] was 0.0968 and the z-score [5, 9] was 0.361. The z-score [5, 10] was 0.522, the activity, negative = inhibition [4, 11] was -1.13% (inactive) and the activity, negative = inhibition [4, 12] was 7.31% (inactive). The Potency (3D7) was “inactive”, the Potency (AA1029) was “inactive” and the Potency (AS120) was “inactive”.

With `CC1(C)NC(=O)N(c2ccc([N+](=O)[O-])c(C(F)(F)F)c2)C1=O` the Potency [2] was “inactive”, the activity, negative = inhibition [4, 11] was -1.6% (inactive) and the activity, negative = inhibition [4, 12] was 7.49% (inactive). The Potency (3D7) was “inactive”, the Potency (7G8) was “inactive” and the Potency (AA1029) was “inactive”. The Potency (AS120) was “inactive”.

With `COc1c2occc2cc2ccc(=O)oc12` the Potency [1] was “inactive”, the z-score [5, 8] was -0.0945 and the z-score [5, 9] was 0.483. For the same molecule, the z-score [5, 10] was 0.177.

With `CC(C)c1ccc2oc3nc(N)c(C(=O)O)cc3c(=O)c2c1` the Potency [6] was “inactive”, the Potency [2] was “inactive” and the Z-AUC [3] was -0.387 (inactive). The Z-AUC [3, 7] was 0.341, the Z-AUC ([3]; measured here: PEO4 Z-AUC) was 0.263 and the z-score [5, 8] was 0.102. For the same molecule, the z-score [5, 9] was 0.464, the z-score [5, 10] was 0.404 and the activity, negative = inhibition [4, 11] was -29.9% (inactive). The activity, negative = inhibition [4, 12] was -11.5% (inactive) and the Potency (3D7) was “inactive”.

In the case of `Oc1ccc(-c2nc(-c3ccc(F)cc3)c(-c3ccncc3)[nH]2)cc1`, the Z-AUC [3] is reported as 1.12 (inactive), the Z-AUC [3, 7] is reported as -0.0618 and the Z-AUC ([3]; measured here: PEO4 Z-AUC) is reported as 0.0892.
